Several values for one entry are separate records, joined by “and”; a condition that tells them apart may be missing. Equal values may be shown once. Among all 190,000 compounds or so, about 1,300 (0.68%) were called active. Cut-off read from the data, not from the text of the source: active = inhibition above about 50%; inactive = the rest. Many of the other results were omitted from the sample, so actives are more common in it than they were. Where a structure was tested more than once in an assay, its records may differ in their call.
What follows are compounds tested against Mannose-6-phosphate isomerase (Homo sapiens) (UniProt P34949) (assay: MPI inhibition at elevated mannose 6-phosphate – biochemical, fluorescence intensity, high mannose 6-phosphate, primary screen (AID 1220)). Settings: recombinant PMI enzyme, coupled fluorescence intensity; at 20 µM; stronger effect = higher value.
Mannose-6-phosphate isomerase (Homo sapiens), sequence (P34949 whole entry, looked up): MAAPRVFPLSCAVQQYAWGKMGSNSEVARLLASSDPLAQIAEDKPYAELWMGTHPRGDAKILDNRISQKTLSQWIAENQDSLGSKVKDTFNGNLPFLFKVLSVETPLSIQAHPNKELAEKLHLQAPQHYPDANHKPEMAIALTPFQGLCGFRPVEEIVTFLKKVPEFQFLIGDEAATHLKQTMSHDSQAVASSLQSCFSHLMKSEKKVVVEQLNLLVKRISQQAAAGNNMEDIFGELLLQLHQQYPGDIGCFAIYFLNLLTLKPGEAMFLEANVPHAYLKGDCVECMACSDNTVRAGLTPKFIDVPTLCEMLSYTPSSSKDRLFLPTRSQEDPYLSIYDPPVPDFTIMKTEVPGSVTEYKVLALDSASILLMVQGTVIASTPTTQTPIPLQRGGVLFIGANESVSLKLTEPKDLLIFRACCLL

SMILES | inhibition
CCOc1ccc(NC(=O)C2CC(C)=C(C)CC2C(=O)O)cc1 (stereo not drawn) | 0.7% (inactive)
Cc1nnc(Sc2cc(NCCO)c([N+](=O)[O-])c3nonc23)s1 | 16.6% (inactive)
COC(=O)c1nnn(-c2nc(N3CCOCC3)nc(N3CCOCC3)n2)c1C | 8.7% (inactive)
O=C(NNC(=O)C1CC(c2cccnc2)=NO1)Nc1ccccc1F (stereo not drawn) | -6.2% (inactive)
COc1ccc(N/C(C)=C/C(=S)Nc2ccccc2)cc1 | 50.1% (active)
CCN1CCc2c(C#N)c(NCc3ccccc3)nc(N(CC)CC)c2C1 | 0.8% (inactive)
O=C(/C=C/c1ccc(-c2ccccc2[N+](=O)[O-])o1)c1ccco1 | 51.7% (active)
CCCC(=O)Nc1ccccc1N1CCN(C(=O)C(C)C)CC1 | -0.1% (inactive)
Cc1ccc(S(=O)(=O)N2CCN(CC(=O)NC3CCCc4ccccc43)CC2)cc1C (stereo not drawn) | 13.8% (inactive)
COc1ccccc1NCC(=O)N/N=C(\C)c1ccc(Br)s1 | 11.6% (inactive)
CCC(=O)NC(c1cccs1)c1cc([N+](=O)[O-])c2cccnc2c1O (stereo not drawn) | 43.9% (inactive)
O=C(C1=C[C@@H](c2ccc(C(F)(F)F)cc2)C[C@@H](OCCCCO)O1)N1CCOCC1 | -1.4% (inactive)
Cc1ccc(S(=O)(=O)N2CCCCC2)cc1NC(=O)COC(=O)C1CC2C=CC1C2 (stereo not drawn) | 11% (inactive)
COC(=O)c1ccccc1NC(=O)CSc1nc(-c2ccco2)cc(C(F)(F)F)n1 | 12.4% (inactive)
COc1cc(-c2nc3ccccn3c2/N=C/c2ccccc2)ccc1O | 14.6% (inactive)
N#C/C(=C\c1ccc(-c2ccccc2[N+](=O)[O-])o1)C(=O)N1CCOCC1 | 45.8% (inactive)
CCC(=O)N1CCN(c2ccccc2NC(=O)Cc2ccccc2)CC1 | 3.5% (inactive)
CCOC(=O)C1CCN(C(C)=C2C(=O)c3ccccc3C2=O)CC1 | -9.2% (inactive)
O=[N+]([O-])/C=C/c1c(OCc2ccccc2)ccc2ccccc12 | 3.1% (inactive)
Cc1ccc(OCCOc2ccc(Br)cc2/C=N\NC(N)=O)cc1 | 4% (inactive)
CSc1nsc(/C=C/Nc2ccc(O)cc2C)c1C#N | 65.8% (active)
O=c1[nH]c2ccccc2n2c(-c3ccncc3)nnc12 | 0.5% (inactive)
COc1cccc2c(=O)c(C/C=C(/C)Cl)c(C)[nH]c12 | 4.6% (inactive)
CC1CCCN(c2cc(N(C)CCO)c([N+](=O)[O-])c3nonc23)C1 (stereo not drawn) | 18% (inactive)

SMILES | inhibition
COc1ccc(S(=O)(=O)/N=C2/C=CC(=O)C(C)=C2C)cc1 | 43.8% (inactive)
CC(=O)Cc1nsc(NC(=O)c2ccccc2)n1 | 6.4% (inactive)
c1ccc2cc3c(NCCN4CCOCC4)ccnc3cc2c1 | 57% (active)
COCCn1c(N)c(C(=O)Nc2sc3c(c2C(=O)OC)CCCC3)c2nc3ccccc3nc21 | 11.1% (inactive)
O=C(NCc1ccc(Cl)cc1)c1ccc(-c2ccccc2C(F)(F)F)o1 | 2.3% (inactive)
Cc1ccc(N=Cc2ccc(O)cc2O)cc1F | 9.7% (inactive)
COCCn1c(C)cc(C(=O)COc2nc3ccccc3nc2C)c1C | 8.5% (inactive)
COc1ccc(CNC(=S)Nc2ccc(OC)cc2)cc1 | 7.4% (inactive)
Cn1c2ccccc2c(=O)n2c(=O)c3ccccc3cc12 | 54.4% (active)
COc1ccc(OC)c(C2CC(=O)N3CN(c4ccccc4)CSC3=C2C#N)c1 (stereo not drawn) | -38.7% (inactive)
COc1ccc(C2CC(c3ccc(OC)cc3)n3nc(N)nc3N2)cc1 (stereo not drawn) | 10.5% (inactive)
Cc1nnc(SCc2ccc(F)cc2)n1NC/C=C/c1ccccc1 | 9.2% (inactive)
N#CC(C#N)=Cc1cccn1-c1ccc(S(N)(=O)=O)cc1 | 0% (inactive)
CCCn1c(CCc2ccccc2)n[nH]c1=S | 2.6% (inactive)
CC1CCC2(CC1)NC(=O)N(NC(=O)CCl)C2=O (stereo not drawn) | -10.3% (inactive)
CC(C)(C)NC(=O)NC(=O)CN1CCN(c2ccccc2)CC1 | -4.3% (inactive)
O=C(O)c1cccc(NS(=O)(=O)c2ccc(Cl)c(C(=O)O)c2)c1 | 1.9% (inactive)
Cc1cccc(CCN(CC(=O)NC2CCCCC2)C(=O)c2csnn2)c1 | -6% (inactive)
COc1ccc(C(C(=O)NC2CCCC2)N(Cc2ccccc2)C(=O)c2nsc(Cl)c2Cl)cc1 (stereo not drawn) | 21.1% (inactive)
Cc1ccc2n(n1)c(=O)c(Cc1ccccc1)c([O-])[n+]2-c1ccccc1 | 7.7% (inactive)
N#C/C(=C\c1ccc(-c2ccccc2[N+](=O)[O-])o1)C(=O)Nc1nc(-c2cccs2)cs1 | 53.1% (active)
CCOc1ccc(S(=O)(=O)n2cc(F)c(=O)[nH]c2=O)cc1 | 11.2% (inactive)
CSc1ccccc1NC(=O)COc1ccc(Cl)cc1 | 3.4% (inactive)
O=C(COC(=O)c1nc(Cl)ccc1Cl)Nc1ccc2c(c1)OCO2 | 8.3% (inactive)

SMILES | inhibition
O=C(O)C1CCCCC1C(=O)Nc1ccccc1F (stereo not drawn) | 7% (inactive)
COc1ccc(NC(=O)C(c2cc3c(cc2[N+](=O)[O-])OCO3)N(C)Cc2ccccc2)cc1 (stereo not drawn) | 54.8% (active)
O=[N+]([O-])c1ccc(OCCN2CCNCC2)cc1 | -5.8% (inactive)
O=c1c2c3c(sc2nc2n1CCCCC2)C(O)CCC3 (stereo not drawn) | 8.9% (inactive)
Cc1cc(C)n(-c2cc(C(=O)O)cc(C(=O)O)c2)n1 | -12.4% (inactive)
Cc1ccc(NC(=S)N(Cc2ccco2)C2CCN(C(C)C)CC2)cc1 | -8.2% (inactive)
CC(=O)c1cc2c(O)c(O)ccc2o1 | 71% (active)
O=C(Nc1cccn(Cc2c(Cl)cccc2Cl)c1=O)C1CC1 | 3.9% (inactive)
Cc1ccc2cccnc2c1N | 70.5% (active)
CCOC(=O)c1c(NCC2CCCO2)c2ccccc2[nH]c1=O (stereo not drawn) | -10.2% (inactive)
COc1ccc(C(=O)Nc2cccc(C(C)=O)c2)c(OC)c1OC | 8.1% (inactive)
O=C(Nc1nn[nH]n1)c1cccc([N+](=O)[O-])c1 | 1.8% (inactive)
Cc1nn(-c2ccccn2)c2c1-c1nc(N)ncc1CC2 | 40.6% (inactive)
c1ccc2[nH]c(-c3ccnc4ccccc34)nc2c1 | 51.2% (active) and -1.5% (inactive)
COCCn1nnnc1C(C(C)C)N1CCSCC1 (stereo not drawn) | -8% (inactive)
O=C(NCCNS(=O)(=O)c1ccccc1)N1CCOCC1 | -0.7% (inactive)
N#C/C(=C\c1cn(Cc2ccccc2)c2ccccc12)C(=O)NCc1ccco1 | 15.2% (inactive)
OCCN1CCN(c2ncnc3nc[nH]c23)CC1 | 10.7% (inactive)
CNCc1ccccc1Sc1cc(O)ccc1O | 41.3% (inactive)
CCOC(=O)c1cc(-c2ccc(C)cc2)n(CCC(=O)NCCN(C)C)c1C | 5.6% (inactive)
Cc1cc(=O)n2ccsc2n1 | -2.4% (inactive)
Cc1c(/C=N/Nc2ccc(F)cc2)c(O)n(C)c(=O)c1C#N | -7% (inactive)
CCc1ccccc1NC(=O)c1onc(C)c1Cl | -3.2% (inactive)
CCn1cc(C(=O)N2CCc3ccccc32)c(=O)c2cc(S(=O)(=O)N3CCCCCC3)ccc21 | 5.7% (inactive)

SMILES | inhibition
O=C(NCC1CCCCC1)C1CCCN(C(=O)NC2CCCCC2)C1 (stereo not drawn) | -1.6% (inactive)
CC1=CC(C)(C)Nc2ccc(OC(=O)c3cccnc3)cc21 | 16% (inactive)
COc1cc([N+](=O)[O-])ccc1NC(=O)CCCOc1cccc(C)c1C | 9.2% (inactive)
O=C(NC(=S)Nc1cccc2ncccc12)c1cccs1 | 67.1% (active)
CC(=O)N1CCc2cc(S(=O)(=O)NC(CC(C)C)C(=O)N3CCn4c3nc3ccccc34)ccc21 (stereo not drawn) | 6.2% (inactive)
Brc1ccc2[nH]ncc2c1 | -2.5% (inactive)
CC(/C=C/c1ccccc1)=N\Nc1ccccc1[N+](=O)[O-] | 0.8% (inactive)
O=c1[nH]n(-c2ccccc2)c(=O)c2ccccc12 | -0.9% (inactive)
C=CCc1cc(/C=C2/NC(=S)NC2=O)cc(OC)c1O | 15.3% (inactive)
CN(C)CC/C=C1/c2ccccc2Sc2c(O)cc(Cl)cc21 | 50% (active)
O=C(N=Nc1c(O)[nH]c2ccccc12)c1cc(NS(=O)(=O)c2cccs2)cc(NS(=O)(=O)c2cccs2)c1 | -0.7% (inactive)
Cc1cc(Cl)ccc1NC(=O)Cn1cncn1 | 62.6% (active)
Cc1sc2ncnc(NCC(C)(C)N3CCOCC3)c2c1C | -3.6% (inactive)
Nc1ncc2c(n1)-c1ccccc1CC2 | 32.5% (inactive)
COc1ccc(CCC(=O)N2CC(C)OC(C)C2)cc1 (stereo not drawn) | 5.2% (inactive)
CC(C)(C)NC(=O)C(c1ccc(OCC(N)=O)cc1)N(C(=O)c1cccnc1)C1CC1 (stereo not drawn) | -7.4% (inactive)
CN(C)c1ccc(N=Cc2ccco2)cc1 | 63.2% (active)
COC(=O)c1ccccc1NC1=C/C(=N\S(=O)(=O)c2cccs2)c2ccccc2C1=O | -25.4% (inactive)
O/N=C/c1cn(-c2ccccc2)nn1 | 6.9% (inactive)
C(=N\Nc1nc2ccccc2[nH]1)/c1ccccn1 | -33.9% (inactive)
CCOc1cc(N2CCOCC2)c(OCC)cc1NC1=NCCCCC1 | 50.1% (active)

— PubChem BioAssay AID1220 (Sanford-Burnham Center for Chemical Genomics, 2008)
